# Measurements taken from PubChem BioAssay (NCATS).
# Inconclusive results are not listed. Activity calls are given as the source filed them. Calls follow the shape of the dose curve; as a rule, active = well fitted inhibition curve with a large enough effect; inconclusive = small, poorly fitted or top-dose-only effect; inactive = no such curve, though single readings can be large or run the other way.
# Assay: qHTS assay to identify inhibitors of the type 1 interferon - major histocompatibility complex class I in skeletal muscle: Counter screen cell viability and HiBit confirmation (AID 1347412); also: nearly all actives have a fitted effect of over 60% in size
# Details: iHSKM muscle cells + IFN-b, HiBiT or CellTiter-Glo, 24 h; Viability
# In short: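 After 24 h with human IFN-beta (4 ng/ml) and compound titrations (top 46 uM final, 1:3, 12 points), HLA-B HiBit myoblasts were lysed for either Nano-Glo HiBiT luminescence or CellTiter Glo viability on paired plates.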
# Potency is read from the fitted curve at half-maximal effect.
smiles,measurement,value
CC[n+]1c(/C=C/C=C2/N(C)c3ccccc3C2(C)C)sc2ccccc21,Potency,9.91 µM (active)
